Growth inhibition data for 40 molecules are collected here from PubChem BioAssay (NCI).

Molecules are shown by their SMILES. “And” between values parts separate entries of the source, which are not always exact repeats. Equal entries are not always repeated. About 79,000 compounds went through this panel and 15% of them were active in at least one assay; those are over-represented in the sample as a whole. The source made the active and inactive calls. Cut-off read from the data, not from the text of the source: active = growth inhibition above about 70%; inactive = the rest.

The nature of one assay: NCI Yeast Anticancer Drug Screen. Data for the bub3 strain (AID 167). The conditions noted are these: S. cerevisiae bub3 mutant strain, active compounds read high; at 50.0 µM unless noted. A digest of the protocol: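 Compounds were applied to a genetically altered yeast strain carrying a cell-cycle control defect. Growth inhibition was scored against vehicle-treated controls.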
Take `O=C(NO)/C(CC(=O)c1cccc(O)c1)=N\O`: the growth inhibition is -11.1% (inactive).

As to `CN(C)c1ccc(/C=C2\C(=O)/C(=C\c3ccc(N(C)C)cc3)c3ccccc32)cc1`, the growth inhibition was 1.05% (inactive).

With `CCS(=O)(=O)c1ccc(NC(=O)OC2CCC3(C)C(=CCC4C3CCC3(C)C(C(C)CCCC(C)C)CCC43)C2)cc1` (stereo not drawn), the growth inhibition is -3.25% (inactive).

In the case of `O=C1CC(Br)C(c2ccccc2)(c2ccccc2)O1` (stereo not drawn), the growth inhibition was 14.2% (inactive).

As for `O=C(OCC1OCOC2C(COC(=O)c3ccccc3)OCOC12)c1ccccc1` (stereo not drawn), the growth inhibition was 13.7% (inactive).

As for `O=[N+]([O-])c1ccc(N(CCO)CCO)cc1`, the growth inhibition was -6.4% (inactive).

On to `Cc1ccc(NC(=O)C(=O)CC(=O)c2sc(Nc3c(C)cccc3C)nc2C)cc1C`, for which the growth inhibition is -23.4% (inactive).

Turning to `COC1CCC(/C=C(\C#N)C2CCC(C)CC2)CC1` (stereo not drawn), the growth inhibition is 30.2% (inactive).

The nature of a further assay: NCI Yeast Anticancer Drug Screen. Data for the mlh1 rad18 strain (AID 175). Conditions: S. cerevisiae mlh1 rad18 strain growth inhibition, active compounds read high; at 50.0 µM unless noted. A digest of the protocol: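 Genetically defined yeast (DNA repair-deficient) exposed to compounds; growth inhibition determined relative to vehicle.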
In the case of `CNC(=S)NCOCCOC(C)=O`, the growth inhibition was 3.45% (inactive).

As for `O=C(Cc1ccccc1)CC(CC(=O)Cc1ccccc1)c1ccccc1`, the growth inhibition was -6.15% (inactive).

For the molecule `O=CC(CO)C(C=O)n1ncc2ccccc21` (stereo not drawn), the growth inhibition is 30.8% (inactive).

With `[CH3][Sn]([CH3])([S]P(=S)(c1ccccc1)c1ccccc1)[S]P(=S)(c1ccccc1)c1ccccc1`, the growth inhibition is 43.9% (inactive).

For the molecule `N=c1oc(-c2ccccc2)cc2ccccc12`, the growth inhibition was 11.7% (inactive).

With `COc1cc(OC)c2c(c1)OC(c1cccnc1)C(c1ccccc1)C2=O` (stereo not drawn), the growth inhibition was 3.9% (inactive).

As to `O=C1C=CC(=Nc2ccc3c(c2)-c2ccccc2C3)O1`, the growth inhibition was 12.1% (inactive).

As to `COC(=O)Nc1ccc(Cc2ccc(NC(=O)OC)cc2)cc1`, the growth inhibition is 29.6% (inactive).

In the case of `Cc1nc(N(C)C)oc(=O)c1CCc1ccccc1`, the growth inhibition was 8.9% (inactive).

`CCN(CC)c1ccc(N=Nc2ccc(-c3nc4cccnc4o3)cc2)cc1`: the growth inhibition was -39.3% (inactive).

On to `CCCCCCCCCCCCCCCCCC(=O)CBr`, for which the growth inhibition was 38.9% (inactive).

In the case of `C(=Nc1cccc2ccccc12)c1cccs1`, the growth inhibition was -19.8% (inactive).

As to `COC(=O)c1ccccc1-c1ccccc1C(=O)O`, the growth inhibition is -1.7% (inactive).

With `C#CCOC(=O)Nc1ccccc1`, the growth inhibition is 5.55% (inactive) and -0.8% (inactive).

For `CC1=Nc2ccc([N+](=O)[O-])cc2C1(C)C`, the growth inhibition is -5.45% (inactive).

Turning to `CCOC(Cn1ccc[n+]1CC(=O)c1ccccc1)OCC`, the growth inhibition was 9.1% (inactive).

`Cc1nc(C(N)=S)sc1C(=O)C/C(=N/N)C(=O)Nc1ccc(Cl)cc1`: the growth inhibition is -20.9% (inactive).

Consider `Cc1nc(CO)c(-c2ccc([N+](=O)[O-])cc2)o1`, for which the growth inhibition is -1.5% (inactive).

With `CCOC(=O)C1=C(O)C[C@]2(O)C3CC=C(C)[C@@H]4CCO[C@](OC)(C[C@H]2C1)[C@]34C(=O)OC` (stereo partly drawn), the growth inhibition is 13.1% (inactive).

On to `CN1CC(c2ccccc2)C(O)(C2(c3ccccc3)CN(C)CC(c3ccccc3)C2=O)C(c2ccccc2)C1` (stereo not drawn), for which the growth inhibition is -7.65% (inactive).

For the molecule `COc1ccc(C(=O)CN2CCN(c3ccccc3)CC2)cc1`, the growth inhibition was 5.35% (inactive).

As to `COc1ccc2c(c1)OC[C@@H]1c3cc(NS(=O)(=O)c4ccccc4)cc(OCc4ccccc4)c3O[C@H]21`, the growth inhibition was -6.55% (inactive).

Consider `CN(C)Cc1cc(C(=O)/C=C/c2ccc(Cl)c(Cl)c2)cc(CN(C)C)c1O`, for which the growth inhibition is -3.3% (inactive).

Turning to `N#Cc1c(-c2ccc(Cl)cc2)c(-c2ccc(Cl)cc2)nn(CCOC(=O)CCC(=O)OCCn2nc(-c3ccc(Cl)cc3)c(-c3ccc(Cl)cc3)c(C#N)c2=O)c1=O`, the growth inhibition is 26.4% (inactive).

Take `CN(C)C(=O)C(c1ccccc1)C(c1ccccc1)N(C)C=O` (stereo not drawn): the growth inhibition is 25.1% (inactive).

For the molecule `Cc1ccc(S(=O)(=O)NC(=O)NNc2ccc(F)cc2)cc1`, the growth inhibition was 42.5% (inactive).

As to `CCSc1[nH]c(Nc2nc(-c3ccccc3)n(-c3ccccc3)n2)c(C(N)=O)c1C(N)=O`, the growth inhibition was 7% (inactive).

With `CO[C@@H]1C2=CC=CC=C[C@H]2n2c(=O)n(-c3ccccc3)c(=O)n21`, the growth inhibition is 13.2% (inactive).

Turning to `Cn1nc(-c2ccccc2)c(C(=O)/C=C/c2ccccc2)c(N2CCCCC2)c1=O`, the growth inhibition is -27.8% (inactive).

For the molecule `CC(=O)[C@@]1(O)CC[C@H]2[C@@H]3CC[C@@H]4C[C@H](O)CC[C@]4(C)[C@H]3[C@H](O)C[C@@]21C`, the growth inhibition was -7.85% (inactive).

As to `COc1ccc(/C(C)=N/NC(=O)c2ccncc2)cc1OC`, the growth inhibition was -4.2% (inactive).

`CCCCCCCCSC(=N)N`: the growth inhibition was 10.7% (inactive).

Turning to `O=C(NO)/C(CC(=O)c1cccc(O)c1)=N\O`, the growth inhibition is 5.5% (inactive).

Take `CN(C)c1ccc(/C=C2\C(=O)/C(=C\c3ccc(N(C)C)cc3)c3ccccc32)cc1`: the growth inhibition was 2.95% (inactive).

In the case of `CCS(=O)(=O)c1ccc(NC(=O)OC2CCC3(C)C(=CCC4C3CCC3(C)C(C(C)CCCC(C)C)CCC43)C2)cc1` (stereo not drawn), the growth inhibition is 3.65% (inactive).

Regarding `O=C1CC(Br)C(c2ccccc2)(c2ccccc2)O1` (stereo not drawn), the growth inhibition was 32% (inactive).

`O=C(OCC1OCOC2C(COC(=O)c3ccccc3)OCOC12)c1ccccc1` (stereo not drawn): the growth inhibition is 15.7% (inactive).

Take `O=[N+]([O-])c1ccc(N(CCO)CCO)cc1`: the growth inhibition is -17.1% (inactive).

On to `Cc1ccc(NC(=O)C(=O)CC(=O)c2sc(Nc3c(C)cccc3C)nc2C)cc1C`, for which the growth inhibition is -2% (inactive).

Consider `COC1CCC(/C=C(\C#N)C2CCC(C)CC2)CC1` (stereo not drawn), for which the growth inhibition was 30.6% (inactive).
